From PubChem
This is a sample that favours compounds with a hit; in the whole collection about 11% have one here.
PNC inhibitor: perinucleolar compartment assembly inhibition. PC3M PTB-GFP, PNC prevalence imaging, 16 h; active compounds read low. activity change (PNC), negative = inhibition, % at 10 µM. 3.1% of 140,000 active;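 active = readout at or below -70, meaning at least 70% loss of cells showing the perinucleolar compartment, a nuclear body marking cancer cells; inconclusive = readout between -30 and a set limit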
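Read-out is percentage of cells bearing a perinucleolar compartment, from automated 20x imaging of fixed, Hoechst-stained PC3M PTB-GFP cells. Cells were seeded 4 h, then exposed 16 h to compound (23 nl of library stock) in duplicate plates.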
ALOX12 inhib: 12-hLO (ALOX12) enzyme inhibition; 0.12% of 150,000 active; purified 12-hLO, xylenol orange hydroperoxide absorbance; Potency, µM (doses to about 57.1 µM), actives largely listed as inhibitors; note: nearly all actives have a fitted effect of over 55% in size
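Purified human 12hLO (150 nM final) was preincubated with compounds for 15 min at room temperature in 25 mM Hepes pH 7.0, 0.01% Triton X-100, then reacted with 40 uM arachidonic acid for 30 min. Hydroperoxide was detected with ferrous iron/xylenol orange.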
IMPase inh: IMPase inhibition in cells | 120,000 tested, under 10 active | CHO-M1 cells, IP1 accumulation, HTRF TR-FRET ratio | inhibition (IP1 accumulation), % at 46.1 µM | AID 901; active = well fitted curve in the direction sought with a large enough effect in the signal ratio, not every such curve was filed as active; inconclusive = small, poorly fitted or top-dose-only effect, or a change in a side signal; inactive = no such curve, though single readings can be large or run the other way; the % refers to the signal ratio;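 note: cells stimulated with carbachol in lithium chloride buffer; higher means more IMPase inhibition seen as more IP1 and lower FRET ratio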
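CHO-M1 cells (CHO stably expressing M1 receptor), compound up to 46 uM final, stimulated with carbachol (50 uM as added) in buffer with 50mM LiCl, pH 7.4, 30 min at 37C. Cytosolic IP1 read by TR-FRET; AC50 from Hill fits.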
HPGD block: HPGD (human) dehydrogenase inhibition; Potency, µM, most hits filed as inhibitors; purified HPGD, NADH fluorescence kinetic, PGE2 substrate; 4.3% of 150,000 active; P15428; active = well fitted inhibition curve with a large enough effect, not every such curve was filed as active; inconclusive = small, poorly fitted or top-dose-only effect, or another doubt; inactive = no such curve, though single readings can be large or run the other way
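NADH formation kinetics: reaction with 30 uM PGE2 and 1 mM NAD+ (final), 20 nM enzyme, Tris-HCl pH 8 with Tween 20, after 15 min compound preincubation at room temperature. Fluorescence change, last versus first of five reads.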
ALDH1A1 block: inhibitors of human aldehyde dehydrogenase 1A1 | P00352 | Purified ALDH1A1, NADH fluorescence, propionaldehyde substrate | Potency, µM (titrated, usually from 75.3 µM), most hits filed as inhibitors | 7.3% of 220,000 active | AID 1030; active = well fitted inhibition curve with a large enough effect, not every such curve was filed as active; inconclusive = small, poorly fitted or top-dose-only effect, or another doubt; inactive = no such curve, though single readings can be large or run the other way
Target sequence (P00352 whole entry, looked up): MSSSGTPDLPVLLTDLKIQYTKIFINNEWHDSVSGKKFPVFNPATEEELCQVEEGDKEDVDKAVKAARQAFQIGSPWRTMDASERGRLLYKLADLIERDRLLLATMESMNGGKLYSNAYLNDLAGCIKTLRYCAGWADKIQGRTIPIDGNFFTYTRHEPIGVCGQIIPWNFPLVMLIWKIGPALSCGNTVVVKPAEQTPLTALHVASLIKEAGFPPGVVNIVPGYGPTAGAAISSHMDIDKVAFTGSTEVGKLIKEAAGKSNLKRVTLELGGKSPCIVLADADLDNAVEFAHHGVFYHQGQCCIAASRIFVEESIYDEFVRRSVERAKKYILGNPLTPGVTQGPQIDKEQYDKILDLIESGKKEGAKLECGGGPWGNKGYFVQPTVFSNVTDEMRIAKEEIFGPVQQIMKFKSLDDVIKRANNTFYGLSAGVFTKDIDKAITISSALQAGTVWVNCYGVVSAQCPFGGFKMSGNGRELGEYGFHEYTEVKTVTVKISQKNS
IMPase Li inh: membrane-permeable IMPase blocker, potentiated with lithium. CHO-M1 cells, IP1 TR-FRET (IP-One), carbachol + lithium. Potency, µM (series often up to 59.4 µM), most hits filed as inhibitors. 0.35% of 210,000 active. AID 1457;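 note: IP1 builds up when IMPase is blocked and the TR-FRET signal falls; nearly all actives have a fitted effect of over 50% in size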
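CHO-M1, 2000 cells/well, 16–30 h culture; cpd + low Li+, 30 min 37C; lysis with d2-IP1/Eu-anti-IP1 Ab, 10 min RT; TR-FRET 665/620 ratio and 620 channel; AC50 via Hill.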
Hits are given with their value; i = inactive; ? = inconclusive; nt = no result shown; [ ] = another dose, or the depositor's remark. Unless noted, calls come from the whole dose curve; as a rule, active = well fitted curve in the direction sought with a large enough effect; inconclusive = small, poorly fitted or top-dose-only effect, or another doubt; inactive = no such curve, though single readings can be large; an effect the other way counts as inactive or inconclusive.

SMILES	PNC inhibitor	ALOX12 inhib	IMPase inh	HPGD block	ALDH1A1 block	IMPase Li inh
CC(Sc1nc(-c2ccccc2)cc(C(F)(F)F)n1)C(=O)Nc1sc2c(c1C#N)CCC2 (centres undefined)	i	i	i	i	i	i
Cn1cccc1/C=N/n1c(-c2ccco2)n[nH]c1=S	nt	nt	nt	nt	i	i
CC1=C(CC/C(C)=N/NC(N)=S)C(C)(C)CCC1	?	i	i	i	28µM	i
CCS(=O)(=O)c1ccc(O)c(NC(=O)c2cc(OC)c(OC)c(OC)c2)c1	?	i	i	i	16µM	i
CC(=O)c1sc(Nc2ccc(C)cc2)nc1C	nt	nt	nt	nt	i	i
c1ccc(Cn2nnnc2C(c2ccccc2)N2CCN(c3nc4ccccc4s3)CC2)cc1 (centres undefined)	i	i	i	i	11µM	i
COC(=O)C1=C(C)N(Cc2ccc(OC)cc2)C(=O)/C1=C\c1ccco1	nt	nt	nt	nt	i	nt
COc1ccc(/C=C(/NC(=O)c2ccccc2)C(=O)N/N=C/c2ccc3c(c2)OCO3)cc1OC	i	i	i	32µM	i	i
Cc1cc(-c2n[nH]c(=S)n2/N=C/c2cccc(O)c2)n[nH]1	nt	nt	nt	nt	i	nt
C=CCn1c(COC)nnc1SCC(=O)c1ccc(F)cc1	?	i	i	i	11µM	i
CCOc1ccc(-c2csc(N)c2C(=O)OC)cc1	i	i	i	14µM	22µM	i
COc1ccc(NCC(=O)N/N=C/C=C\c2ccccc2)cc1	?	i	i	i	9.46µM	i
N#Cc1ccc(CS(=O)(=O)c2nnnn2C2CCCCC2)cc1	nt	nt	nt	i	i	i
COc1cc(CN2CC(=O)N(c3ccc(C)c(C)c3)C2=S)cc(OC)c1OC	i	i	i	i	i	i
O=C1NC(=S)/C(=C\c2ccc(-c3ccccc3Cl)o2)S1	i	i	nt	15.8µM	?	i
C1=CC2CC1CC2CN1CCN(c2ccccc2)CC1 (centres undefined)	-81.4	i	i	i	i	i
COc1ccc(CCNC(=O)C2CCN(Cc3nc(-c4cccc(Cl)c4)oc3C)CC2)cc1OC	-83.4	i	i	i	i	i
Cc1ccccc1C(=O)Nc1c(C)nc(Nc2ccccc2)nc1Nc1ccccc1	nt	nt	i	nt	nt	nt
COc1ccccc1CN1CCCC2(CCN(S(=O)(=O)c3ccccc3)CC2)C1	nt	i	nt	i	i	i
Cc1cc2oc(C(=O)Nc3ccc(S(=O)(=O)N4CCCC(C)C4)cc3)cc(=O)c2cc1Cl (centres undefined)	?	i	nt	i	i	i
Cc1nc2sccn2c1P(c1c(C)nc2sccn12)c1c(C)nc2sccn12	-80.4	?	i	i	i	i
CCS(=O)(=O)N1CCN(S(=O)(=O)c2ccccc2[N+](=O)[O-])CC1	nt	nt	nt	nt	i	i
COc1ccc(S(=O)(=O)N(CCc2ccccc2)CC(N)=O)cc1	nt	nt	nt	nt	7.94µM	i
COCCn1nnnc1C(c1ccccc1OC)N1CCN(c2ccccc2F)CC1 (centres undefined)	i	i	i	i	i	i
O=C(c1cn(-c2ccccc2)nc1-c1ccc(F)cc1)N1CCOCC1	i	i	i	i	?	i
SMILES	PNC inhibitor	ALOX12 inhib	IMPase inh	HPGD block	ALDH1A1 block	IMPase Li inh
O=C(N/N=C/c1cc(Cl)ccc1O)C(=O)Nc1ccccc1OC(F)(F)C(F)F	-90	i	nt	i	i	i
CC(C)c1ccc(NC(=O)CSc2n[nH]c(=O)n2-c2ccc3c(c2)OCCO3)cc1	nt	nt	nt	nt	11µM	nt
CCCc1nc2oc3c(NCCOCCO)ncnc3c2c2c1COC(C)(C)C2	-111	i	i	?	?	i
COc1cccc(NC(=O)Cn2c(CCC(=O)O)ccc2-c2ccc(Cl)cc2)c1	nt	nt	nt	nt	25µM	i
Cn1c(=O)c2c(-c3ccccc3)n3c4ccccc4nc(-c4ccccc4)c3c2n(C)c1=O	nt	nt	i	nt	nt	nt
COc1ccc2cnn(-c3ccc(C)cc3)c(=O)c2c1OC	i	i	i	25.1µM	?	i
O=c1oc2ccccc2c(O)c1/C=C1\C=Nc2ccccc21	i	i	i	2.24µM	12.6µM	i
CCCCOc1ccc(C(O)(CCC)CCN2CCOCC2)cc1 (centres undefined)	i	i	nt	i	5.62µM	i
CCOc1ccc(N(CCCCO)C(=S)NC(=O)c2ccc(C)c(Br)c2)cc1	nt	nt	nt	nt	22.4µM	i
CCOc1ccccc1C1C(C#N)=C(N)SC(N)=C1C#N	i	i	i	i	i	?
CSc1ccccc1-n1nnnc1SCC(=O)Nc1ccccc1C	i	i	i	i	12.6µM	i
O=C(NCCCCNC(=O)c1ccc(Cl)s1)c1ccc(Cl)s1	i	i	?	i	i	?
CCCC(=O)OCCNc1cc(Sc2nccn2C)c2nonc2c1[N+](=O)[O-]	i	i	nt	28.2µM	?	i
Cn1c(Oc2ccccc2)nc2c1c(=O)n(Cc1ccc(Cl)cc1Cl)c(=O)n2C	nt	nt	i	nt	nt	nt
CN(Cc1cnc2nc(N)nc(N)c2n1)c1ccc(C(=O)NC(CCC(=O)O)C(=O)O)cc1 (centres undefined)	nt	i	nt	i	i	i
CC(C)(C)c1ccc(OCC(=O)N(c2ccccn2)C2CCCCC2)cc1	i	i	nt	i	i	i
